# In PubChem BioAssay (NCI):
# This is part of a sample that, as a whole, favours compounds with a hit. Of some 79,000 tested, about 15% had one in any assay. A number with no mark means an inactive call. The source made the active and inactive calls. No stated cut-off is given here; in the data, active means growth inhibition above about 70%; inactive means the rest.
# What was measured:
# [1] = NCI Yeast Anticancer Drug Screen. Data for the rad50 strain (AID 155);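 further: 0% = growth of vehicle-only cultures of the same strain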; settings: S. cerevisiae rad50 strain growth inhibition, active compounds read high
# Summary of the method: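 Vehicle-treated cultures provide the reference for the growth inhibition reported for compound-exposed, repair-deficient yeast.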
# [2] = NCI Yeast Anticancer Drug Screen. Data for the mec2-1 strain (AID 157); settings: S. cerevisiae mec2-1 strain, active compounds read high
# Summary of the method: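 Compounds were applied to mec2-1 yeast cells. Their growth was then compared with that of vehicle-treated cultures to give growth inhibition.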
# [3] = NCI Yeast Anticancer Drug Screen. Data for the sgs1 mgt1 strain (AID 161);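 further: 0% = growth of cultures given vehicle only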; settings: S. cerevisiae sgs1 mgt1 strain, active compounds read high
# Summary of the method: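 Growth of a repair-deficient yeast mutant was monitored after compound treatment and expressed as inhibition relative to vehicle-treated cultures.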
# [4] = NCI Yeast Anticancer Drug Screen. Data for the cln2 rad14 strain (AID 165);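 further: 0% = growth equal to vehicle treated cultures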; settings: S. cerevisiae cln2 rad14 strain, active compounds read high
# Summary of the method: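 Strain: cln2 rad14 yeast, altered in cell cycle control and DNA damage repair. Read-out: growth inhibition vs vehicle.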
# [5] = NCI Yeast Anticancer Drug Screen. Data for the bub3 strain (AID 167); settings: S. cerevisiae bub3 mutant strain, active compounds read high
# Summary of the method: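 Mutant yeast screening strain plus compound; vehicle-treated cultures serve as the 0% inhibition reference.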
# [6] = NCI Yeast Anticancer Drug Screen. Data for the mlh1 rad18 strain (AID 175); settings: S. cerevisiae mlh1 rad18 strain growth inhibition, active compounds read high
# Summary of the method: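 A repair-deficient yeast strain is exposed to test compound, and growth is scored relative to vehicle-treated controls.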
# [7] = at 5.0 µM (retest, dose inferred, filed as 0.5)
# [8] = at 50.0 µM (retest, dose inferred, filed as 5.0)
Structure (SMILES),"growth inhibition [1, 7]","growth inhibition [1, 8]",growth inhibition ([1]; at 50.0 µM),"growth inhibition [2, 7]","growth inhibition [2, 8]",growth inhibition ([2]; at 50.0 µM),"growth inhibition [3, 7]","growth inhibition [3, 8]",growth inhibition ([3]; at 50.0 µM),"growth inhibition [4, 7]","growth inhibition [4, 8]",growth inhibition ([4]; at 50.0 µM),"growth inhibition [5, 7]","growth inhibition [5, 8]",growth inhibition ([5]; at 50.0 µM),"growth inhibition [6, 7]","growth inhibition [6, 8]",growth inhibition ([6]; at 50.0 µM)
O=[N+]([O-])/C(Cl)=C(\Sc1ccccc1)C(Cl)=C(Cl)Cl,100% (active),99% (active),89.8% (active),100% (active),100% (active),93.4% (active),99% (active),99% (active),90.6% (active),99% (active),99% (active),91.9% (active),99% (active),99% (active),91.8% (active),100% (active),99% (active),86.8% (active)
CCCC/C(=N/Nc1ccc([N+](=O)[O-])cc1)C(=O)O,14%,97% (active),71.5% (active),8%,95% (active),24.3%,14%,97% (active),75% (active),-3%,60%,24.5%,18%,98% (active),82% (active),21%,98% (active),57.4%
O=[N+]([O-])c1cc(Br)cc(Br)c1O,-2%,19%,61.6%,18%,45%,49.6%,10%,38%,40.4%,20%,41%,82.7% (active),-7%,30%,75.8% (active),2%,56%,68.4%
CCOC(=O)C(=O)NNc1ccccc1,22%,89% (active),97.8% (active),3%,82% (active),94.8% (active),13%,61%,98.7% (active),-1%,57%,92.7% (active),17%,96% (active),97.5% (active),31%,95% (active),98.9% (active)
COc1ccc(CC2c3cc4c(cc3CCN2C)OCO4)c(C=O)c1OC (configuration not stated),-2%,-4%,82% (active),-1%,-1%,86.7% (active),-1%,-3%,83.3% (active),-4%,-11%,84.7% (active),-2%,1%,57.3%,-2%,-4%,-38.8%
CC(=O)N/N=C1/CC[C@@]2(C)C(=CC[C@H]3C4CCC(C(C)CCCC(C)C)[C@@]4(C)CCC32)C1(C)C (some centres not stated),-23%,79% (active),31.6%,-14%,83% (active),6.35%,-7%,84% (active),24.8%,-11%,74% (active),55.1%,-10%,70% (active),29.6%,-12%,90% (active),1.3%
CC(=O)O[C@H]1CC[C@@]2(C)C(CC[C@]3(C)C2CC=C2[C@@H]4CC(C)(C)CC[C@]4(C(=O)NCCN(C)C)CCC23C)C1(C)C (some centres not stated),-3%,94% (active),77% (active),-2%,98% (active),95.4% (active),-2%,98% (active),72.7% (active),-4%,57%,5.3%,-2%,87% (active),-21.4%,-2%,93% (active),97.7% (active)
NC1CCCCC1N.O=S(=O)([O-])CCCN1CCOCC1.O=S(=O)([O-])CCCN1CCOCC1.[Pt+4],-12%,89% (active),99% (active),-6%,73% (active),98.9% (active),0%,87% (active),99% (active),-14%,58%,99% (active),10%,92% (active),98.6% (active),20%,98% (active),99.2% (active)
CC1(c2ccccc2)NC(=O)N(CC(=O)N(c2ccccc2)c2ccccc2)C1=O (configuration not stated),12%,28%,49.4%,15%,33%,23.6%,9%,30%,33.5%,14%,55%,40.5%,8%,38%,33.7%,12%,39%,52.1%
O=C1OC(=O)C2C=CC=CC12 (configuration not stated),2%,-5%,50%,-1%,-9%,-8.45%,2%,4%,-7.9%,-1%,-6%,-74.8%,-3%,2%,6.15%,14%,2%,-12.2%
CC1SC2=NC3=C(c4ccccc4C3=O)C(c3ccc(Cl)cc3)N2C1=O (configuration not stated),-3%,75% (active),58.7%,-28%,81% (active),33.8%,-6%,69%,73.2% (active),14%,84% (active),56.3%,-3%,88% (active),51.8%,-17%,91% (active),53.4%
COC(=O)/C=C(\C)Nc1ccc(Cc2ccc(Cl)cc2)cc1,7%,98% (active),98.3% (active),-3%,99% (active),97.8% (active),7%,99% (active),97.2% (active),1%,99% (active),97.5% (active),-3%,98% (active),97.5% (active),9%,99% (active),98.2% (active)
C/C=C\C(/C=C/C)(C(=O)OCCN(C)C)C(/C=C\C)(/C=C/C)C(=O)OCCN(C)C (configuration not stated),5%,97% (active),98% (active),2%,97% (active),96.8% (active),5%,96% (active),95.8% (active),2%,97% (active),96.5% (active),2%,95% (active),95.4% (active),3%,97% (active),97% (active)
CCOC(=O)/C(=C\c1ccc(C)cc1)C(C)=O,19%,89% (active),91.1% (active),-19%,97% (active),91.8% (active),24%,95% (active),93.1% (active),5%,89% (active),84.7% (active),33%,98% (active),91.2% (active),22%,96% (active),90.7% (active)
CN1C(=O)[C@@H]2N(N(C)C1=O)[C@@]1(Br)C(=O)N(C)C(=O)[C@@]21Br,18%,78% (active),92.5% (active),4%,57%,79% (active),18%,84% (active),87.8% (active),4%,24%,67.8%,1%,53%,94.5% (active),14%,91% (active),97.8% (active)
Brc1ccc(N2COc3ccc4ccccc4c3C2)cc1,9%,-23%,19.2%,19%,-1%,35.5%,16%,-4%,62.4%,-17%,-3%,0.95%,9%,-3%,77.9% (active),16%,2%,46.4%
COc1cccc2c1C(=O)c1c(O)c3c(c(O)c1C2=O)CC(O)(C(C)=O)CC3OC1OC(COC(C)=O)C(OC(C)=O)C(OC(C)=O)C1OC(C)=O (configuration not stated),5%,58%,95.5% (active),49%,30%,97.5% (active),3%,33%,97.8% (active),5%,8%,97.2% (active),2%,83% (active),98.9% (active),3%,59%,98% (active)
NN(c1ccccc1)c1cccc2ccccc12,2%,96% (active),-16.4%,-1%,97% (active),3.7%,1%,97% (active),39.1%,-4%,95% (active),-23.8%,-1%,96% (active),75.9% (active),1%,96% (active),25.1%
O=C(Nc1cc(-c2ccccc2)[nH]n1)c1ccccc1,34%,36%,33.4%,29%,37%,16.1%,38%,58%,23.9%,23%,25%,18%,31%,73% (active),56.8%,46%,47%,23.4%
